# Inconclusive results are not listed. The source made the active and inactive calls. How the source made its calls, unless noted: active means hit-call score of the fitted dose curve at least 0.9, where 1 is the maximum; inconclusive means response in the unintended direction; inactive means score below 0.9.
# Columns and labels:
# [1] = Tanguay_ZF_120hpf_PE_legacy: (Legacy) Oregon State University Tanguay Lab 120 Hour Post-fertilization zebrafish Assay for Pericardial Edema (AID 2283640);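 on AC50: potency for increased incidence of pericardial edema versus DMSO baseline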
# Summary of the method: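 Tropical 5D wild-type zebrafish embryos were statically exposed until 120 hpf at 28C, with 0.64% DMSO final. Pericardial edema was scored by brightfield as present or absent; endpoints were not scored in dead embryos.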
# [2] = Tanguay_ZF_120hpf_BRAI_legacy: (Legacy) Oregon State University Tanguay Lab 120 Hour Post-fertilization zebrafish Assay for Brain Malformation (AID 2283641)
# Summary of the method: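 Tropical 5D wild-type zebrafish embryos exposed statically until 120 hpf at 28C, 0.64% DMSO final, sealed and dark. Brain malformation scored present/absent by brightfield at 120 hpf; dead embryos excluded. Trimethyltin chloride 5uM positive control.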
# [3] = Tanguay_ZF_120hpf_SOMI_legacy: (Legacy) Oregon State University Tanguay Lab 120 Hour Post-fertilization zebrafish Assay for Somite Malformation (AID 2283647)
# Summary of the method: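 Dechorionated Tropical 5D wild-type zebrafish embryos, one per well from 6 hpf, statically exposed at 28C to 120 hpf in 0.64% DMSO; somite malformation scored present/absent by brightfield; trimethyltin 5 uM positive control; dead embryos not scored.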
# [4] = Tanguay_ZF_120hpf_PFIN_legacy: (Legacy) Oregon State University Tanguay Lab 120 Hour Post-fertilization zebrafish Assay for Pectoral Fin Malformation (AID 2283648);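 further: each larva judged yes or no for fin defect by brightfield with dead larvae skipped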
# Summary of the method: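 Pectoral fin malformation was recorded as a binary endpoint at 120 hpf in wild-type Tropical 5D larvae, which had been dechorionated and exposed statically from 6 hpf at 28C in 0.64% DMSO. Dead embryos were excluded.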
# [5] = Tanguay_ZF_120hpf_CFIN_legacy: (Legacy) Oregon State University Tanguay Lab 120 Hour Post-fertilization zebrafish Assay for Caudal Fin Malformation (AID 2283649)
# Summary of the method: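 Dechorionated Tropical 5D wild-type embryos, one per well from 6 hpf, static exposure to 120 hpf at 28C in 0.64% DMSO. Caudal fin malformation scored by brightfield as present/absent; not scored in dead embryos.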
# [6] = Tanguay_ZF_120hpf_PIG_legacy: (Legacy) Oregon State University Tanguay Lab 120 Hour Post-fertilization zebrafish Assay for Pigmentation Malformation (AID 2283650)
# Summary of the method: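 Pigment malformation recorded as a binary call at 120 hpf in zebrafish (Tropical 5D) exposed singly from 6 hpf after pronase dechorionation. Static, sealed, 28C exposure, 0.64% DMSO; mortality excludes scoring; positive-direction fit against DMSO.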
# [7] = Tanguay_ZF_120hpf_SWIM_legacy: (Legacy) Oregon State University Tanguay Lab 120 Hour Post-fertilization zebrafish Assay for Swim Bladder Malformation (AID 2283654);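 further: swim bladder malformation in each larva scored yes or no under brightfield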
# Summary of the method: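 Scoring is binary for swim bladder defects at 120 hpf, by brightfield inspection of zebrafish larvae. Embryos were exposed singly from 6 hpf after pronase dechorionation, at 28C with 0.64% DMSO; mortality excluded scoring.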
# [8] = Tanguay_ZF_120hpf_CIRC_legacy: (Legacy) Oregon State University Tanguay Lab 120 Hour Post-fertilization zebrafish Assay for Circulatory Malformation (AID 2283651)
# Summary of the method: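 Binary circulatory malformation call at 120 hpf by brightfield imaging of zebrafish larvae; chorion removed at 4 hpf, static exposure from 6 hpf in sealed dark plates at 28C, final DMSO 0.64%; non-mortality endpoints skipped if embryo died.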
# [9] = read-out: solute carrier (SLC22A6), SLC22A6 (gene 9356); assay: LTEA_HepaRG_SLC22A6: Life Technologies and Expression Analysis (LTEA) Assay for solute carrier (SLC22A6) using HepaRG (AID 2283653; active means hit-call score of the fitted dose curve at least 0.9, where 1 is the maximum; inactive means score below 0.9); details: mRNA level, 48 h; actives raise or lower the signal
# Summary of the method: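 Differentiated HepaRG cells exposed 48 h in serum-free induction medium to 8 half-log concentrations, top 100 uM, in 0.5% DMSO; SLC22A6 mRNA by Fluidigm qRT-PCR normalized to ACTB, GAPDH, POLR2A, fitted bidirectionally versus DMSO.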
structure (smiles),measurement,setting,value
Cc1oc(-c2ccccc2)nc1CCOc1ccc(C[C@H](Nc2ccccc2C(=O)c2ccccc2)C(=O)O)cc1,outcome,[1],inactive
same,outcome,[2],inactive
same,outcome,[3],inactive
same,outcome,[4],inactive
same,outcome,[5],inactive
same,outcome,[6],inactive
same,outcome,[7],inactive
Oc1cc2ccccc2c2ccccc12,AC50,[2],36.2 µM (active)
same,AC50,[3],12.4 µM (active)
same,AC50,[4],12.1 µM (active)
same,AC50,[5],36.5 µM (active)
same,AC50,[6],12.9 µM (active)
same,AC50,[8],10.2 µM (active)
same,AC50,[7],10.3 µM (active)
OCCC(F)(F)C(F)(F)C(F)(F)C(F)(F)C(F)(F)C(F)(F)F,outcome,[1],inactive
same,outcome,[2],inactive
same,outcome,[3],inactive
same,outcome,[5],inactive
same,outcome,[6],inactive
same,outcome,[8],inactive
same,outcome,[7],inactive
CC#C[C@]1(O)CC[C@H]2[C@@H]3CCC4=CC(=O)CCC4=C3[C@@H](c3ccc(N(C)C)cc3)C[C@@]21C,AC50,[1],73.3 µM (active)
same,outcome,[3],inactive
same,outcome,[5],inactive
same,outcome,[6],inactive
same,outcome,[8],inactive
same,outcome,[7],inactive
O=C(O)c1ccccc1C(c1ccc(O)cc1)c1ccc(O)cc1,outcome,[1],inactive
same,outcome,[3],inactive
same,outcome,[4],inactive
same,outcome,[5],inactive
same,outcome,[6],inactive
same,outcome,[8],inactive
same,outcome,[7],inactive
CCc1ccc(CCOc2ccc(CC3SC(=O)NC3=O)cc2)nc1 (stereo unspecified),outcome,[1],inactive
same,outcome,[2],inactive
same,outcome,[3],inactive
same,outcome,[4],inactive
same,outcome,[5],inactive
same,outcome,[6],inactive
same,outcome,[8],inactive
NC(=O)N1C(=O)C(C(=O)c2cc(Cl)cs2)c2cc(F)c(Cl)cc21 (stereo unspecified),outcome,[1],inactive
same,outcome,[2],inactive
same,outcome,[3],inactive
same,outcome,[4],inactive
same,outcome,[5],inactive
same,outcome,[6],inactive
same,outcome,[8],inactive
same,outcome,[7],inactive
O=[N+]([O-])c1ccc(O)cc1,outcome,[1],inactive
same,outcome,[2],inactive
same,outcome,[3],inactive
same,outcome,[4],inactive
same,outcome,[5],inactive
same,outcome,[6],inactive
same,outcome,[8],inactive
same,outcome,[7],inactive
Cc1cc(CCN2CCN(c3nsc4ccccc34)CC2)cc2c1NC(=O)CC2(C)C,AC50,[2],5.16 µM (active)
same,AC50,[3],3.88 µM (active)
same,AC50,[4],5.62 µM (active)
same,AC50,[5],6.48 µM (active)
same,AC50,[6],6.31 µM (active)
same,AC50,[8],5.83 µM (active)
same,AC50,[7],3.82 µM (active)
CCCCCCCC(=O)O,outcome,[2],inactive
same,outcome,[3],inactive
same,outcome,[4],inactive
same,outcome,[5],inactive
same,outcome,[6],inactive
same,outcome,[8],inactive
same,outcome,[7],inactive
CN1CCC[C@H]1c1cccnc1,outcome,[1],inactive
same,outcome,[2],inactive
same,outcome,[3],inactive
same,outcome,[4],inactive
same,outcome,[5],inactive
same,outcome,[6],inactive
same,outcome,[7],inactive
CCCCC(CC)COC(=O)CCCCC(=O)OCC(CC)CCCC (stereo unspecified),outcome,[2],inactive
same,outcome,[3],inactive
same,outcome,[4],inactive
same,outcome,[5],inactive
same,outcome,[6],inactive
same,outcome,[8],inactive
same,outcome,[7],inactive
Nc1cccc2c(N)cccc12,outcome,[1],inactive
same,outcome,[2],inactive
same,outcome,[3],inactive
same,outcome,[4],inactive
same,outcome,[5],inactive
same,outcome,[6],inactive
same,outcome,[7],inactive
N#C[C@@H]1CC(F)(F)CN1C(=O)CNC1CC2CCC(C1)N2c1ncccn1 (stereo partly specified),outcome,[2],inactive
same,outcome,[3],inactive
same,outcome,[4],inactive
same,outcome,[5],inactive
same,outcome,[6],inactive
same,outcome,[8],inactive
CN1CCN(c2ccccc2/C=C2\SCCN(c3ccc(Cl)c(Cl)c3)C2=O)CC1,outcome,[1],inactive
same,outcome,[2],inactive
same,outcome,[3],inactive
same,outcome,[4],inactive
same,outcome,[5],inactive
same,outcome,[6],inactive
same,outcome,[8],inactive
same,outcome,[7],inactive
CC[C@H](c1ccc(O)cc1)[C@@H](CC)c1ccc(O)cc1,outcome,[2],inactive
same,outcome,[3],inactive
same,outcome,[4],inactive
same,outcome,[5],inactive
same,outcome,[6],inactive
same,outcome,[8],inactive
CC(=O)CC(C)(C)O,outcome,[2],inactive
same,outcome,[3],inactive
same,outcome,[4],inactive
same,outcome,[5],inactive
same,outcome,[6],inactive
same,outcome,[8],inactive
CC1=C(/C=C/C(C)=C/C=C/C(C)=C/C(=O)O)C(C)(C)CCC1,AC50,[2],0.237 µM (active)
same,AC50,[3],0.323 µM (active)
same,AC50,[4],0.248 µM (active)
same,AC50,[5],0.186 µM (active)
same,AC50,[6],0.252 µM (active)
same,outcome,[8],inactive
same,outcome,[7],inactive
CC[C@H](C)[C@@H](C(=O)O)n1sc2ccccc2c1=O,outcome,[2],inactive
same,outcome,[3],inactive
same,outcome,[4],inactive
same,outcome,[5],inactive
same,outcome,[6],inactive
same,outcome,[8],inactive
C#C[C@]1(O)CC[C@H]2[C@@H]3CCC4=CC(=O)CC[C@@H]4[C@H]3CC[C@@]21C,outcome,[1],inactive
same,outcome,[4],inactive
same,outcome,[5],inactive
same,outcome,[6],inactive
same,outcome,[9],inactive
same,outcome,[7],inactive
CCCCCCCCC(=O)O,outcome,[1],inactive
same,outcome,[2],inactive
same,outcome,[3],inactive
same,outcome,[4],inactive
same,outcome,[5],inactive
same,outcome,[6],inactive
same,outcome,[8],inactive
same,outcome,[7],inactive
c1ccc2cc3c(ccc4ccccc43)cc2c1,AC50,[1],33.4 µM (active)
same,AC50,[2],48.5 µM (active)
same,outcome,[3],inactive
same,outcome,[5],inactive
same,outcome,[6],inactive
same,outcome,[8],inactive
same,outcome,[7],inactive
CC(C)(C)CC(C)(C)c1ccc(O)c(-n2nc3ccccc3n2)c1,outcome,[2],inactive
same,outcome,[3],inactive
same,outcome,[4],inactive
same,outcome,[5],inactive
same,outcome,[6],inactive
same,outcome,[8],inactive
same,outcome,[7],inactive
CC(C)(C)c1ccc(O)c(C(C)(C)C)c1,outcome,[2],inactive
same,outcome,[3],inactive
same,outcome,[4],inactive
same,outcome,[5],inactive
same,outcome,[6],inactive
same,outcome,[8],inactive
same,outcome,[7],inactive
CCCCCCCCCCCCCCCS(=O)(=O)Oc1ccccc1,outcome,[1],inactive
same,outcome,[3],inactive
same,outcome,[4],inactive
same,outcome,[5],inactive
same,outcome,[6],inactive
same,outcome,[8],inactive
same,outcome,[7],inactive
CC(O)CO (stereo unspecified),outcome,[1],inactive
same,outcome,[2],inactive
same,outcome,[3],inactive
same,outcome,[4],inactive
same,outcome,[5],inactive
same,outcome,[6],inactive
same,outcome,[8],inactive
same,outcome,[9],inactive

# — PubChem BioAssay (EPA / NIEHS)
